Pol kappa inh = DNA polymerase kappa (human) inhibition; Q9UBT6; purified Pol kappa, fluorescent DNA synthesis assay, 10 min; Potency, µM (highest dose often 107 µM), for inactives: at the highest dose activity, negative = inhibition, usual class: inhibitors; 400,000 compounds, 0.53% hits; further: potency means the concentration at half of the fitted maximal effect; on the % scale 0 is the no-effect control and ±100 the full control effect
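Here, compound and 10 nM enzyme are combined for 15 min at room temperature; adding 50 nM substrate (final) starts DNA synthesis, tracked by fluorescence at 0 and 10 min against buffer-only wells.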
PI4K2A inh = blocks human PI4K2A kinase activity. Q9BTU6. activity change, negative = inhibition, % at 76.9 µM. 420,000 compounds, 0.13% hits. purified PI4K2A, ADP-Glo luminescence, 1 h; stronger effect = lower value. AID 1346378; in the data active means activity change below about -50%; inconclusive means mostly about -30% to -49%;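 further: -100% = wells without enzyme as full effect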
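PI4K2A activity was measured by ADP-Glo luminescence: enzyme (4 ug/mL stock) and phosphatidylinositol (1.2 mM stock) in Tris pH 7.5/MgCl2/EGTA/Triton X-100 buffer were reacted with ATP (300 microM stock) for one hour at ambient temperature.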
PI5P4K alpha inh = blocks human PI5P4K alpha kinase activity; P48426; PI5P4Kalpha enzyme, ADP-Glo luminescence, 60 min; stronger effect = lower value; max response, %; 330,000 compounds, 1.2% hits; active means max response of -50% or lower; inconclusive means between -30% and -50%; inactive means -30% or higher; further: value at the top dose of about 77 µM; on the % scale 0 is the no-effect control and ±100 the full control effect
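Controls without substrate or without enzyme flank wells where PI5P4Kalpha converts substrate using 5 microM ATP (final). Incubation lasts 60 minutes at room temperature; ADP formed is read by ADP-Glo luminescence.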
Pol iota inh = inhibitors of human DNA polymerase iota. 390,000 compounds, 1% hits. Potency, µM (doses to about 115 µM), for inactives: top-dose activity, negative = inhibition, actives largely listed as inhibitors. Q9UNA4. AID 588590. Pol iota fluorescent replication assay, 10 min; further: potency means the concentration at half of the fitted maximal effect
Target sequence (Q9UNA4 whole entry, looked up): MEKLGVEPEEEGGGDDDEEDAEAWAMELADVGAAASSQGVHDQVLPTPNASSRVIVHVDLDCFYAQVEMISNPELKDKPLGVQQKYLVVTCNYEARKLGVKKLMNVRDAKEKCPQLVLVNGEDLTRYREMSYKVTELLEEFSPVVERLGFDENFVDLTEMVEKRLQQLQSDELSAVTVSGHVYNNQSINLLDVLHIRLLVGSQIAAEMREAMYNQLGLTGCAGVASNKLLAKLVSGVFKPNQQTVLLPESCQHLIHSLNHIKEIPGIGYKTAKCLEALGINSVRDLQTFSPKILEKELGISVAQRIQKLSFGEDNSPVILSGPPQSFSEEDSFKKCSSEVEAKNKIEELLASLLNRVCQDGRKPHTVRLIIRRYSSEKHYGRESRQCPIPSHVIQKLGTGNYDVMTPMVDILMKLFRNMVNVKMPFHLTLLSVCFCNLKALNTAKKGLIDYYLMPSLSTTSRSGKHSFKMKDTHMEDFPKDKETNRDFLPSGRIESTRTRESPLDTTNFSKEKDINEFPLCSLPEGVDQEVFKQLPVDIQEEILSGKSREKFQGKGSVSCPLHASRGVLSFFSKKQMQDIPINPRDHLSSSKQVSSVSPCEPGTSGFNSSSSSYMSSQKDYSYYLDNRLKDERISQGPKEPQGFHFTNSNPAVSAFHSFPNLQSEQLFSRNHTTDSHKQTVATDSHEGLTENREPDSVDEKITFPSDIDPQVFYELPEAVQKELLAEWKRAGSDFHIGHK
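Pol iota at 10 nM preincubated 15 min with compounds at room temperature; reaction started with fluorescent substrate, 50 nM final. Fluorescence read kinetically at 0 and 10 min; buffer-only wells as negative control.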
Pol beta inh = DNA polymerase beta (human) inhibition | P06746 | Potency, µM (highest dose often 114 µM), for the others: at the highest dose activity change, negative = inhibition, hits mostly inhibitors | 340,000 compounds, 1.3% hits | Pol beta primer extension/strand displacement, fluorescence kinetic; further: potency means the concentration at half of the fitted maximal effect; on the % scale 0 is the no-effect control and ±100 the full control effect
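Curves were derived by four-parameter Hill fits of normalized qHTS data. The kinetic fluorescent primer-extension read was taken at 0 and 10 min after 50 nM substrate, following a 15 min room-temperature preincubation of 10 nM enzyme with compounds.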
POLH inh = blocks human DNA polymerase eta activity; Q9Y253; recombinant Pol eta, fluorescent DNA replication assay; Potency, µM (highest dose often 114 µM), for the others: top-dose activity change, negative = inhibition, most hits filed as inhibitors; 390,000 compounds, 1.2% hits; further: potency means the concentration at half of the fitted maximal effect; on the % scale 0 is the no-effect control and ±100 the full control effect
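Fluorescent replication assay: 50 nM final substrate added after a 15 min room-temperature compound preincubation with 10 nM enzyme. Signal taken at 0 min and again at 10 min.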
PGK validate = TbPGK inhibition, hit validation | TbPGK coupled GAPDH assay, Kinase-Glo luminescence | shares compounds with Pol kappa inh | 500 compounds, 79% hits | AID 686980 | Potency, µM (doses to about 57.5 µM), inactives show at the highest dose activity change, negative = inhibition, hits mostly inhibitors; further: potency means the concentration at half of the fitted maximal effect; on the % scale 0 is the no-effect control and ±100 the full control effect; nearly all actives have a fitted effect of over 65% in size
POLI cherry-pick = Human Pol iota inhibitor confirmatory assay; shares compounds with Pol kappa inh; Pol iota primer extension, TAMRA/BHQ fluorescence; Potency, µM, hits mostly inhibitors; 1,500 compounds, 77% hits; further: potency means the concentration at half of the fitted maximal effect
* = called active by the depositor; u = inconclusive; x = no result shown; ! = repeats disagree; [ ] = dose if it differs, or a comment. A selection: hits, their analogues and other compounds. The true share with any hit is near 2.8%. Unless noted, the call rests on the fitted dose curve; in most records, active means well fitted curve in the direction sought with a large enough effect; inconclusive means small, poorly fitted or top-dose-only effect, or another doubt; inactive means no such curve, though single readings can be large; an effect the other way counts as inactive or inconclusive.

SMILES	Pol kappa inh	PI4K2A inh	PI5P4K alpha inh	Pol iota inh	Pol beta inh	POLH inh	PGK validate	others
O=C(Nc1ccc(Cl)c(Cl)c1)Nc1nnc(-c2ccncc2)s1	u	-13	-20	u	u	u	x	POLI cherry-pick=u
CCN(CC)S(=O)(=O)c1cccc(C(=O)N/N=C/c2ccc(O)c(O)c2O)c1	u	-1	-70*	u	-2%	u	x	POLI cherry-pick=u
Nc1ccc(N2CCCCC2)c2nonc12	-6%	-54*	-14	u	9%	35µM*	x	POLI cherry-pick=u
CCCN(c1ccc(C(C)C)cc1)S(=O)(=O)c1ccc2c(c1)n(C)c(=O)c(=O)n2C	1%	4	x	15%	u	-25%	x
O=C(N/N=C/c1c[nH]c2ccc(Br)cc12)c1ccncc1	-24%	-2	-5	56µM*	u	u	x	POLI cherry-pick=67*
O=C(Nc1ccc2nc(SCCOc3ccccc3Cl)sc2c1)c1cccs1	2%	2	x	-5%	29%	-2%	x
O=C(COC(=O)C1CCC1)Nc1ncc(Cl)cc1Cl	-21%	-2	-18	u	x	-5%	x
Nc1nn2c(C(F)(F)F)cc(=O)[nH]c2c1N=Nc1cccc(F)c1	-4%	-1	-7	25%	35%	-7%	x
Cc1nc2sc(-c3ccccc3)cc2c(=O)n1N	-14%	-52*	u	-10%	11%	0%	16µM*
COc1ccc(N2CCN(C(=O)c3c(C)oc4ncn(CC(C)C)c(=O)c34)CC2)cc1	-2%	-1	x	10%	-17%	-18%	x
Cn1c(N)c(C(=O)COC(=O)c2cc(C(F)(F)F)nc3ccccc23)c(=O)n(Cc2ccccc2)c1=O	-11%	0	15	33%	-26%	-10%	x
CCCSc1ccc2nc(-c3ccccc3)cn2c1	-28%	-68*	-14	-12%	0%	-12%	18µM*
COc1ccc(-c2cc3ccccc3oc2=O)cc1NC(=O)c1ccc(Br)o1	8%	2	-12	u	u	11µM*	x	POLI cherry-pick=u
O=C1c2ccccc2-c2nccnc21	-6%	-1	0	15%	26%	15%	x
CC1=NOC2(C1)N(C)c1ccccc1C2(C)C (stereo not drawn)	-2%	-3	x	19%	10%	4%	x
Cc1[nH]cnc1C(=O)N/N=C/c1c(Cl)cccc1Cl	4%	-69*	u	16%	5%	-7%	12µM*
O=C(C1CCCO1)N1CCN(C2=Nc3ccccc3Sc3ccccc32)CC1 (stereo not drawn)	x	1	x	x	x	x	x
COc1cccc(-n2nnnc2SCC(=O)Nc2ccc3c(c2)OCCO3)c1	-5%	0	0	u	u	u	x
CCOC(=O)C1CCN(Cc2cc(C(C)(C)C)c(O)c(C(C)(C)C)c2)CC1	6%	0	2	7%	5%	-23%	x
COc1ccc(CCNC(=O)CN(c2ccccc2)S(=O)(=O)N(C)C)cc1	6%	0	x	19%	2%	-6%	x
COc1cccc(-c2nnc(SCC(=O)N(C)c3ccccc3)o2)c1	-2%	3	x	3%	-2%	x	x
CCOc1ccc(OCC(=O)Nc2nccs2)cc1	4%	-86*	u	-1%	0%	-14%	13µM*
CN(C)c1ccc(/C=N/NC(=O)c2ccccn2)cc1	-5%	-50*	-27	-1%[58.9 µM]	u	-16%	u
O=c1c(=O)n(O)c2ccccc2n1O	1%	2	x	-26%	9%	-6%	x	POLI cherry-pick=u
CCCCCC(=O)Nc1cc(S(=O)(=O)O)cc2cc(S(=O)(=O)O)cc(O)c12	1.4µM*	-59*	-86*	1µM*	x	-99%	0.23µM*
SMILES	Pol kappa inh	PI4K2A inh	PI5P4K alpha inh	Pol iota inh	Pol beta inh	POLH inh	PGK validate	others
CCN(CC)CCCNc1nc2cc(OC)c(OC)cc2c2nc(-c3cccnc3)nn12	u	0	x	u	8.9µM*	u	x	POLI cherry-pick=42*
O=c1[nH]c(/C=C/c2ccccc2Cl)nc2ccccc12	-8%	-3	-5	u	u	-6%	x
CCc1cccc(NC(=O)Cn2c(=O)n(CC3CCC(C(=O)NCCc4ccccc4)CC3)c(=O)c3ccccc32)c1 (stereo not drawn)	0%	-7	x	1%	7%	-17%	x
CC(=O)Nc1nc(-c2ccc3c(c2)CC(C)N3C(=O)C2CC2)c(C)s1 (stereo not drawn)	-10%	2	-4	42%	33%	-16%	x
O=C(O)c1cc(O)c2c(c1)[C@H]([C@H]1c3cc(C(=O)O)cc(O)c3C(=O)c3c(O[C@@H]4O[C@H](CO)[C@@H](O)[C@H](O)[C@H]4O)cccc31)c1cccc(OC3O[C@H](CO)[C@@H](O)[C@H](O)[C@H]3O)c1C2=O (stereo partly drawn)	0.71µM*	-64*	-79*	-83%	x	-99%	2.9µM*
Cc1cccc(C(=O)NC(=S)Nc2cccc3nc(C)ccc23)c1	-8%	4	-9	32µM*	25µM*	u	x	POLI cherry-pick=u
O=C(O)CCCNC(=O)/C=C/c1ccco1	50µM*	-5	-4	u	2.8µM*	4µM*	u
COc1ccc(-c2nnc(SCC(=O)Nc3cccc(C)c3)s2)cc1	-11%[60.1 µM]	-2	x	5%	-4%	-3%	x
Cc1ccsc1C(=O)N/N=C/c1ccc2c(c1)OCO2	-7%	-54*	-5	-7%	-12%	-10%	18µM*
O=C(COc1ccc(Cl)cc1Cl)Nc1ccccn1	-6%	-75*	x	-13%[58.9 µM]	2%	1%	18µM*
CCn1c(C)cc(C(=O)COC(=O)c2ccccc2[N+](=O)[O-])c1C	-5%	u	-12	3%	x	-19%	15µM*
C/C=C1\NC(=O)[C@H](C)NC(=O)[C@@H](NC(=O)[C@H](Cc2ccc(O)cc2)NC(=O)[C@@H](NC(=O)/C(C)=C/C)C(C)C)[C@@H](C)OC(=O)[C@H](CC(C)C)NC(=O)[C@@H](CCC(=O)O)NC1=O	x	-5	-2	x	x	x	x
O=C(CCN1C(=O)/C(=C/C=C/c2ccccc2)SC1=S)Nc1cccnc1	-4%	-4	-21	u	20%	5µM*	x	POLI cherry-pick=9.5*
O=C(/C=C/c1ccco1)N1CCc2ccccc21	0%	-53*	u	-27%	u	-7%	16µM*
CC1CCCCN1C(=O)c1cnn2c1NC(=C1CC1)C=C2C(F)F (stereo not drawn)	-21%	x	x	-20%	x	x	x
CCCNC(=O)CSc1nc(-c2ccc(OC)cc2)cc(C(F)(F)F)n1	-1%[60.1 µM]	-2	x	17%	0%	-17%	x
O=C(Nc1ccc(C(=O)N2CCCC2)cc1)c1ccccc1F	-8%	-70*	x	-6%	-11%	-5%	21µM*
CC(=O)Nc1sc2c(c1-c1nc3ccccc3s1)CCN(C)C2	x	-6	x	x	x	x	x	POLI cherry-pick=38*
O=C(CS(=O)Cc1ccco1)NCC=CCOc1cc(CN2CCCCC2)ccn1 (stereo not drawn)	2%[19.4 µM]	x	x	x	x	x	x
